Results: PubChem BioAssay
For some of these results: Entries with a potency or affinity are not part of this list. Results filed as inconclusive are left out. Calls of active or inactive are those of the source.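 Rule for the calls, unless noted: active = a dose-response fit showing signal loss, with half-maximal concentration no higher than twice the top tested dose; inconclusive = flat fit between 30% and 70% signal loss, or poor fit; inactive = the rest.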

How the values were obtained:
[1] = small molecules captured by biotinylated probe aFSTL3 – biochemical, small-molecule microarray, fluorescence 635/667, stem cell growth factor project, primary screen (AID 1064); conditions: higher = more signal;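 note: measures binding of the biotinylated anti-FSTL3 antibody to printed compounds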
[2] = binders from COS7 lysate, DM2A8 probe, primary screen, torsin A project, cell lysate, small-molecule microarray, fluorescence 635/667 (AID 1065); conditions: higher = more signal, COS7 lysate expressing mutant human TOR1A
[3] = small molecules captured by biotinylated probe aFGF2 – biochemical, small-molecule microarray, fluorescence 635/667, stem cell growth factor project, primary screen (AID 1067); conditions: higher = more signal;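 note: measures binding of biotinylated aFGF2 protein to printed compounds on slides; z-score merges feature fluorescence and signal-to-noise across triplicate slides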
[4] = small molecules captured by biotinylated probe aFGF10 – biochemical, small-molecule microarray, fluorescence 635/667, stem cell growth factor project, primary screen (AID 1071); conditions: higher = more signal;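 note: score merges 667 nm spot intensity and signal to noise from triplicate slides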
[5] = target: Neurogenic locus notch homolog protein 2 (Homo sapiens) (UniProt Q04721); test: small molecules binding Notch2 protein – biochemical, small-molecule microarray, 635 nm fluorescence, stem cell growth factors, primary screen (AID 1073); conditions: higher = more signal
[6] = target: Pro-neuregulin-1, membrane-bound isoform (Homo sapiens) (UniProt Q02297); test: small molecules binding neuregulin-1 protein – biochemical, small-molecule microarray, fluorescence 635/667, psychiatric disease protein project, primary screen (AID 1075); conditions: NRG1 binding, 635 nm fluorescence, higher = more signal;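 note: score combines 667 nm spot fluorescence with signal to noise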
[7] = system: Neuregulin-1 EGF-like domain; test: small molecules binding NRG1 EGF domain – biochemical, small-molecule microarray, 635 nm fluorescence, primary screen (AID 1081); conditions: higher = more signal;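 note: binding of the protein to compounds printed on small-molecule microarray slides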
[8] = FRG1 expression reporter modulators in myotubes – cell-based, C2C12 myotubes, firefly/Renilla luciferase, luminescence, FRG1 inhibition for FSHD, primary screen (AID 1084); conditions: FRG1 promoter luciferase, higher = more signal, called active from +8 up or from −8 down
[9] = small molecules captured by biotinylated probe aFST – biochemical, small-molecule microarray, fluorescence 635/667, stem cell growth factor project, primary screen (AID 1086); conditions: higher = more signal;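 note: score merges 667 nm fluorescence with signal-to-noise of each printed compound spot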
[10] = binders of probe aHhip on microarray, primary screen, stem cell growth factor project, biochemical, small-molecule microarray, fluorescence 635/667 (AID 1087); conditions: higher = more signal;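 note: score merges spot fluorescence at 667nm with spot signal to noise ratio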
[11] = system: PRMT1 (protein arginine N-methyltransferase 1); test: small molecules binding arginine methyltransferase PRMT1 – biochemical, small-molecule microarray, 635 nm fluorescence, primary screen (AID 1088); conditions: higher = more signal;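 note: binding of Prmt1 protein to compounds spotted on small-molecule microarray slides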
[12] = growth effects on S. cerevisiae YJM789 – YJM789 clinical isolate, OD600, 24 h, basal, primary screen (AID 1089); conditions: higher = more signal, called active from +8 up or from −8 down;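 note: growth of clinical yeast isolate S. cerevisiae YJM 789 seeded 1000 cells per well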
[13] = S. pombe growth modifiers, basal conditions – strain 972, OD600, 24 h, no modulator, primary screen (AID 1090);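 note: basal condition with compound alone and no growth modifier present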; conditions: S. pombe 972 growth, higher = more signal, called active from +8 up or from −8 down
[14] = budding yeast growth modifiers under rapamycin – strain BY4716, OD600, 96 h, primary screen (AID 1091); conditions: S. cerevisiae BY4716 + rapamycin, higher = more signal, called active from +8 up or from −8 down
[15] = target: Torsin-1A-interacting protein 2 (Homo sapiens) (UniProt Q8NFQ8); test: small molecules binding lysate-expressed LULL1 – cell lysate, human LULL1 lysate, 635/667 nm fluorescence, primary screen (AID 1092); conditions: small-molecule microarray, hLULL1 lysate binding, 635 nm fluorescence; higher = more signal;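 note: probe is lysate of COS7 cells overexpressing human LULL1; score merges per-feature 667 nm fluorescence with signal-to-noise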
[16] = optical density change of DRC41 E. coli – strain DRC41, OD650, 24 h, E. coli filamentation project, primary screen (AID 1093);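 note: MC1000 strain lacking acrAB efflux and sulA so SOS filamentation is blocked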; conditions: E. coli DRC41 growth, higher = more signal, called active from +8 up or from −8 down
[17] = probe aLefty2 binding to arrayed compounds – biochemical, biotinylated probe, 635/667 nm fluorescence, primary screen (AID 1094); conditions: small-molecule microarray, higher = more signal;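 note: score merges spot fluorescence near 667 nm with spot signal-to-noise ratio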
[18] = fungal growth arrest, C. neoformans – Alamar Blue, cherry-picks, dose response (AID 686998;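 active = falling signal with fitted half-maximal potency no higher than twice the top valid tested dose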); conditions: Cryptococcus neoformans growth, 24 h; series mostly up to 35 µM
[19] = C. neoformans lysis by adenylate kinase leakage – AK release luminescence, cherry-picks, dose response (AID 687000;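 active = fitted dose curve reaches 40% lysis signal rise at or below the highest valid concentration tested for that sample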;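 note: luminescent detection of adenylate kinase leaking from lysed yeast; 0% = median neutral control signal and 100% = double that signal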); conditions: 4 h, 100% = twice the neutral-control signal; series mostly up to 15 µM
[20] = viability loss in HepG2 hepatoma cells – cell-based, cherry-picks, set 2, cytotoxicity control, dose response (AID 687002); conditions: ATP luminescence (CellTiter-Glo), 48 h; series mostly up to 26 µM

Sequence of Torsin-1A-interacting protein 2 (Homo sapiens) (Q8NFQ8 whole entry, looked up): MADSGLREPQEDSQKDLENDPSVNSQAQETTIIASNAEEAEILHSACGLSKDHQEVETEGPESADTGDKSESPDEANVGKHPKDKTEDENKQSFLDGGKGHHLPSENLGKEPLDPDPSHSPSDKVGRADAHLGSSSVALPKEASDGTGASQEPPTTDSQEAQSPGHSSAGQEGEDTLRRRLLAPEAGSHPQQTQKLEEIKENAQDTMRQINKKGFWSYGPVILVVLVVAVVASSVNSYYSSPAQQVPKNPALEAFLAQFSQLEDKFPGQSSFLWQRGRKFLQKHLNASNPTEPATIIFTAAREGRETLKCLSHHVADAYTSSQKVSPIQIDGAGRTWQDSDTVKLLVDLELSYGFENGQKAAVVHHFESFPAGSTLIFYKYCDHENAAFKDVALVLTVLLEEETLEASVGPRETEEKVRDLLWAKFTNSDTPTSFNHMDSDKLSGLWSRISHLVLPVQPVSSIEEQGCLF
Sequence of Neurogenic locus notch homolog protein 2 (Homo sapiens) (Q04721 whole entry, looked up, canonical isoform): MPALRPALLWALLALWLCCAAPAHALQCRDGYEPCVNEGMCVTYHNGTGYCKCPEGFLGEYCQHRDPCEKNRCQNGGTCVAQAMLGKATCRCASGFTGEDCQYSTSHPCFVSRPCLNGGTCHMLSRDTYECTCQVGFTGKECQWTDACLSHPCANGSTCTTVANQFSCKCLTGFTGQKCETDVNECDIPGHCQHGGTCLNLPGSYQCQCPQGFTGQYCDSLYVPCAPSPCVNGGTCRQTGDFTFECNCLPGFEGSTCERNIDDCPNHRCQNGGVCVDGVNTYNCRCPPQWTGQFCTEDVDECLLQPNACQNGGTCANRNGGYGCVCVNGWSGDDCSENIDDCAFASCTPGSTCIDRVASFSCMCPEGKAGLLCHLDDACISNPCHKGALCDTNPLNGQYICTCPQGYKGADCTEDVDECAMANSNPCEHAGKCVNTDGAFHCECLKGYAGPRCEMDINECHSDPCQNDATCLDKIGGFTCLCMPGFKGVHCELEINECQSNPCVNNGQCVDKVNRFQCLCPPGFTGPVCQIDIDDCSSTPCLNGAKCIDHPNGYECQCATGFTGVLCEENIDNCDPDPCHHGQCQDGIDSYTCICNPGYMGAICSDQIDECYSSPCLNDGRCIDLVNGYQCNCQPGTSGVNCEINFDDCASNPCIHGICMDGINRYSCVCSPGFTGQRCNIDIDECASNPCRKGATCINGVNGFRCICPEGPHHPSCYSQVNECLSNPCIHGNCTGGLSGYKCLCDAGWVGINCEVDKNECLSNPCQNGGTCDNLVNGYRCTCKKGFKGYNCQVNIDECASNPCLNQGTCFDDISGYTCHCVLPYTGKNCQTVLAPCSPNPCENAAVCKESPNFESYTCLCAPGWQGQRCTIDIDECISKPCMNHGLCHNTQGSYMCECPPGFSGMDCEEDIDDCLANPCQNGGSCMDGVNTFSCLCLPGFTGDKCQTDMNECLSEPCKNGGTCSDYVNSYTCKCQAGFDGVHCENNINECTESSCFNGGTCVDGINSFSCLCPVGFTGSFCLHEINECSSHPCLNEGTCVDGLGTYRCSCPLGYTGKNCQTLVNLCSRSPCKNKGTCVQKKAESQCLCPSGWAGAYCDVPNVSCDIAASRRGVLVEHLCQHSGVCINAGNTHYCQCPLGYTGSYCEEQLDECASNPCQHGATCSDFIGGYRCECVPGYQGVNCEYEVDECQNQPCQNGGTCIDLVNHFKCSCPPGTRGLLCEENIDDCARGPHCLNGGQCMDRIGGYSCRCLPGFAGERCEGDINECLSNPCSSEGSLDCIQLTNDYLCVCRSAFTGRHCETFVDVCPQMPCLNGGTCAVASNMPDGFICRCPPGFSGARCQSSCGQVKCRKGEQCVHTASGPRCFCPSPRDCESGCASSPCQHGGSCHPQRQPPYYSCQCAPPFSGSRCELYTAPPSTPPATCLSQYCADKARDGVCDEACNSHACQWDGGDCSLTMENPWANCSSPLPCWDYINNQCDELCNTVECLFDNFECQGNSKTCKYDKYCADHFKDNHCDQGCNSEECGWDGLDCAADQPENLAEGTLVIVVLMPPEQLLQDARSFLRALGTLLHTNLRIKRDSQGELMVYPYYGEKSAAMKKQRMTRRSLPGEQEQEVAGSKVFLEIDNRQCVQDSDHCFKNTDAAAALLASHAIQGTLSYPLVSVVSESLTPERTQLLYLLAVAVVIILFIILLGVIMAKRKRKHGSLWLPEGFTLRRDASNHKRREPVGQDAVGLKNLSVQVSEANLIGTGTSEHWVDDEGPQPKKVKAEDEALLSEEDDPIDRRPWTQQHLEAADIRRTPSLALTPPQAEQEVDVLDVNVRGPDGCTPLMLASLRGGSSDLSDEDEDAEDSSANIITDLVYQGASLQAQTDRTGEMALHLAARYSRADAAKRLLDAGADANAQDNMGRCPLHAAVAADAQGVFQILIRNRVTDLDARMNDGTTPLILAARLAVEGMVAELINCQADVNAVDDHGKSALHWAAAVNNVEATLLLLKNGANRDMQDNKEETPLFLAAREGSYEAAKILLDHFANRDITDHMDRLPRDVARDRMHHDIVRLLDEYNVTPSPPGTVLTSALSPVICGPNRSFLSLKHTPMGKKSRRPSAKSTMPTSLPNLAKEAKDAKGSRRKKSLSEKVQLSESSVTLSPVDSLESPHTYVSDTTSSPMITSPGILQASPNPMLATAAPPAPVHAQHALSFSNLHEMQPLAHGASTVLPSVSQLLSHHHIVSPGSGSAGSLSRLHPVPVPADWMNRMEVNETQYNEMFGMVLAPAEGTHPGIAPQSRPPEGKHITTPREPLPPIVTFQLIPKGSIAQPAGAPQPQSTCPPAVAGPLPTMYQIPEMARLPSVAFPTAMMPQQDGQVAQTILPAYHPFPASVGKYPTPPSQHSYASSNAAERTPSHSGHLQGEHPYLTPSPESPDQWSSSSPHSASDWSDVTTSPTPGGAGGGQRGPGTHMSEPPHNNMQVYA
Sequence of Pro-neuregulin-1, membrane-bound isoform (Homo sapiens) (Q02297 whole entry, looked up, the tested form may be a part, canonical isoform): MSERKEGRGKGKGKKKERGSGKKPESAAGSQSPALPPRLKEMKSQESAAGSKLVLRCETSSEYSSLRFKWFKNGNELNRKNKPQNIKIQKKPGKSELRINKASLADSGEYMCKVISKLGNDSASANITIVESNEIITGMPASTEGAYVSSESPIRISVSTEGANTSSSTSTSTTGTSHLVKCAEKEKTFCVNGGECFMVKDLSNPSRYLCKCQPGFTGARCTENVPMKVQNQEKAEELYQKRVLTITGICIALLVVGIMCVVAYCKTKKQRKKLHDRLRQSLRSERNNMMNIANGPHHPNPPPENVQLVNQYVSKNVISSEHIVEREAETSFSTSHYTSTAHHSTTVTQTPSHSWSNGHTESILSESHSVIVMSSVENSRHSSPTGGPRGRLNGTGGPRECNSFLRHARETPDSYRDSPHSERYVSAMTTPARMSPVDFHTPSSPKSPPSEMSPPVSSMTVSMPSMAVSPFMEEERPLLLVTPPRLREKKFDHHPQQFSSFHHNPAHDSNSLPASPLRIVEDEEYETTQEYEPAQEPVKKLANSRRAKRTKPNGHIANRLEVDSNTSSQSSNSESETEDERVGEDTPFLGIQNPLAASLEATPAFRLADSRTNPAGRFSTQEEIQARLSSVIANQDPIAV

## CC(C)(C)OC(=O)CC[C@]1(C(=O)NCc2ccccc2)COC(c2ccc(OCCCO)cc2)=N1
[1]
  composite z-score: 0.508
[2]
  composite z-score: 1.3
[3]
  composite z-score: -0.0675
[4]
  composite z-score: 0.0174
[5]
  composite z-score: 0.431
[6]
  composite z-score: 1.79
[7]
  composite z-score: 1.1
[8]
  z-score: -2.97 (inactive)
[9]
  composite z-score: 0.613
[10]
  composite z-score: -0.0047
[11]
  composite z-score: 0.712
[12]
  z-score: -1.08 (inactive)
[13]
  z-score: -0.413 (inactive)
[14]
  z-score: -1.64 (inactive)
[15]
  composite z-score: 3.14
[16]
  z-score: 1.93 (inactive)
[17]
  composite z-score: 0.0325

## COc1ccc(/C=C/C(=O)c2cccc(OCC(=O)OC(C)(C)C)c2)cc1
[1]
  composite z-score: 0.158
[2]
  composite z-score: 0.0968
[3]
  composite z-score: -0.17
[4]
  composite z-score: -0.672
[5]
  composite z-score: -0.466
[6]
  composite z-score: 0.421
[7]
  composite z-score: 0.284
[8]
  z-score: 4.17 (inactive)
[9]
  composite z-score: -0.126
[10]
  composite z-score: -0.226
[11]
  composite z-score: 0.898
[12]
  z-score: 0.0268 (inactive)
[13]
  z-score: -2.14 (inactive)
[14]
  z-score: 10.9 (active)
[15]
  composite z-score: 1.21
[16]
  z-score: 0.328 (inactive)
[17]
  composite z-score: -0.102

## COCCOC(=O)N1C(=O)[C@@]2(c3cc(C#CC4(O)CCCCCC4)ccc31)[C@H](c1ccccc1OCCO)N1[C@H](c3ccccc3)[C@H](c3ccccc3)OC(=O)[C@H]1[C@@H]2C(=O)Nc1nc2ccccc2s1
[1]
  composite z-score: -0.172
[2]
  composite z-score: 1.05
[3]
  composite z-score: 0.0359
[4]
  composite z-score: 0.659
[5]
  composite z-score: 1.11
[6]
  composite z-score: 0.41
[7]
  composite z-score: 1.26
[8]
  z-score: 1.54 (inactive)
[9]
  composite z-score: 0.325
[10]
  composite z-score: -0.121
[11]
  composite z-score: 1.55
[12]
  z-score: 2.04 (inactive)
[13]
  z-score: -0.312 (inactive)
[14]
  z-score: 3.94 (inactive)
[15]
  composite z-score: 2.09
[16]
  z-score: 2.69 (inactive)
[17]
  composite z-score: 0.0498

## COc1ccc([Si](C)(C)[C@@H]2[C@@H](CCn3cc([C@H](O)c4ccccc4)nn3)O[C@]3(C(=O)N(C)c4c(Br)cc(C)cc43)[C@H]2C)cc1
[1]
  composite z-score: 0.114
[2]
  composite z-score: 0.301
[3]
  composite z-score: -0.116
[4]
  composite z-score: -0.246
[5]
  composite z-score: -0.802
[6]
  composite z-score: -0.115
[7]
  composite z-score: -0.288
[8]
  z-score: -2.54 (inactive)
[9]
  composite z-score: -0.43
[10]
  composite z-score: 0.154
[11]
  composite z-score: -0.0221
[12]
  z-score: -2.54 (inactive)
[13]
  z-score: -0.793 (inactive)
[14]
  z-score: 0.406 (inactive)
[15]
  composite z-score: 0.215
[16]
  z-score: 2.87 (inactive)
[17]
  composite z-score: -0.0295

## C=CCC(OC(C)=O)[C@@H]1[C@@H](N(Cc2ccc(-c3cccc(C(F)(F)F)c3)o2)C(=O)c2ccc(-c3ccccc3)cc2)c2cc(OCCCO)ccc2N1C(=O)Cc1ccc(OC)cc1 (stereo not given in full)
[1]
  composite z-score: 0.365
[2]
  composite z-score: -0.338
[3]
  composite z-score: -0.1
[4]
  composite z-score: -0.394
[5]
  composite z-score: -0.654
[6]
  composite z-score: -0.61
[7]
  composite z-score: -0.663
[8]
  z-score: -0.981 (inactive)
[9]
  composite z-score: 0.258
[10]
  composite z-score: -0.0324
[11]
  composite z-score: -0.305
[12]
  z-score: -0.933 (inactive)
[13]
  z-score: -1.88 (inactive)
[14]
  z-score: -0.82 (inactive)
[15]
  composite z-score: -0.0364
[16]
  z-score: 1.84 (inactive)
[17]
  composite z-score: 0.0236

## C[C@@H]1CN([C@@H](C)CO)C(=O)c2c(c3ccccc3n2C)-c2ccccc2CO[C@@H]1CN(C)S(=O)(=O)c1ccc(Cl)cc1
[18]
  outcome: inactive
[19]
  outcome: inactive
[20]
  outcome: inactive

## C[C@@H]1CN([C@H](C)CO)C(=O)c2c(c3ccccc3n2C)-c2ccccc2CO[C@H]1CN(C)S(=O)(=O)c1ccc(Cl)cc1
[18]
  outcome: inactive
[19]
  outcome: inactive
[20]
  outcome: inactive

## CC(C)NC(=O)Nc1ccc2c(c1)C(=O)N([C@@H](C)CO)C[C@H](C)[C@@H](CN(C)Cc1ccc3c(c1)OCO3)OCCCC[C@@H](C)O2
[18]
  outcome: inactive
[19]
  outcome: inactive
[20]
  outcome: inactive

## COc1ccccc1CN1CC[C@H]2[C@H](CO)Nc3ccc(C#Cc4ccccc4)cc3[C@H]21
[18]
  outcome: inactive
[19]
  outcome: inactive
[20]
  outcome: inactive

## C[C@@H]1CN([C@@H](C)CO)C(=O)c2cc(NC(=O)Nc3cccc4ccccc34)ccc2O[C@@H]1CN(C)C(=O)Nc1ccccc1
[18]
  outcome: inactive
[19]
  outcome: inactive
[20]
  outcome: inactive

## CN1C(=O)c2cc(NC(=O)Nc3ccc(Cl)cc3)ccc2OC[C@H]2O[C@@H](CC(=O)NCCN3CCCCC3)CC[C@@H]21
[18]
  outcome: inactive
[19]
  outcome: inactive
[20]
  outcome: inactive

## COc1cccc(S(=O)(=O)Nc2ccc3c(c2)OC[C@H](C)NC[C@@H](C)[C@H](OC)CN(C)C3=O)c1
[18]
  outcome: inactive
[19]
  outcome: inactive
[20]
  outcome: inactive

## Cc1cccc(-c2ccc([C@@H]3[C@H]4CN(C(=O)c5ccc6c(c5)OCO6)CCCCN4[C@H]3CO)cc2)c1
[18]
  outcome: inactive
[19]
  outcome: inactive
[20]
  outcome: inactive

## C[C@@H](NC(=O)C[C@@H]1CC[C@H]2[C@@H](COC[C@@H](O)CN2Cc2cc(F)ccc2F)O1)c1ccccc1
[18]
  outcome: inactive
[19]
  outcome: inactive
[20]
  outcome: inactive

## C[C@@H]1CN([C@H](C)CO)S(=O)(=O)c2ccc(C#Cc3ccc(F)cc3)cc2O[C@H]1CN(C)C(=O)NC1CCCC1
[18]
  outcome: inactive
[19]
  outcome: inactive
[20]
  outcome: inactive

## C[C@@H]1CN([C@@H](C)CO)C(=O)c2cc(NS(=O)(=O)c3ccc(F)cc3)ccc2O[C@@H](C)CCCCO[C@H]1CN(C)S(=O)(=O)c1ccc(F)cc1
[18]
  outcome: inactive
[19]
  outcome: inactive
[20]
  outcome: inactive

## N#Cc1ccc(-c2ccc3c(c2)[C@H]2[C@H](CCN2C(=O)Cc2ccccc2)[C@@H](CO)N3)cc1
[18]
  outcome: inactive
[19]
  outcome: inactive
[20]
  outcome: inactive

## COc1ccc(C#Cc2ccc3c(c2)O[C@@H](CN(C)C(C)=O)[C@@H](C)CN([C@H](C)CO)S3(=O)=O)cc1
[18]
  outcome: inactive
[19]
  outcome: inactive
[20]
  outcome: inactive

## CC=Cc1ccc2n(c1=O)C[C@H]1[C@H](CO)[C@@H](C(=O)N3CCc4ccccc4C3)N(C(=O)C3CC3)[C@@H]21 (mixture of isomers)
[18]
  outcome: inactive
[19]
  outcome: inactive
[20]
  outcome: inactive

## O=C(C1CCOCC1)N1CC[C@@H]2[C@H]1c1cc(Br)ccc1N[C@@H]2CO
[18]
  outcome: inactive
[19]
  outcome: inactive
[20]
  outcome: inactive

## C[C@@H](NC(=O)C[C@@H]1CC[C@@H]2[C@H](COC[C@H](O)CN2Cc2cc(F)ccc2F)O1)c1ccccc1
[18]
  outcome: inactive
[19]
  outcome: inactive
[20]
  outcome: inactive

## COc1ccccc1C(=O)Nc1ccc2c(c1)OC[C@H](C)N(C(C)=O)C[C@H](C)[C@H](OC)CN(C)C2=O
[18]
  outcome: inactive
[19]
  outcome: inactive
[20]
  outcome: inactive

## C[C@H]1CCCCO[C@H](CN(C)C(=O)Nc2ccc(F)cc2)[C@@H](C)CN([C@@H](C)CO)C(=O)c2cc(NS(=O)(=O)c3ccc(Cl)cc3)ccc2O1
[18]
  outcome: inactive
[19]
  outcome: inactive
[20]
  outcome: inactive

## C[C@@H]1CCCCO[C@H](CN(C)Cc2ccc3c(c2)OCO3)[C@H](C)CN([C@H](C)CO)C(=O)c2cc(NC(=O)Nc3cccc4ccccc34)ccc2O1
[18]
  outcome: inactive
[19]
  outcome: inactive
[20]
  outcome: inactive

## C[C@H](CO)N1C[C@H](C)[C@H](CN(C)Cc2ccccc2)Oc2cc(C#Cc3ccccn3)ccc2S1(=O)=O
[18]
  outcome: inactive
[19]
  outcome: inactive
[20]
  outcome: inactive
